# Compound activity as filed in PubChem BioAssay.
# TIM10 inh: growth inhibitors of TIM10 yeast strain; AID 463195; inhibition, % at 10 µM; 330,000 tested, 1.4% active; S. cerevisiae TIM10 strain growth, BacTiter-Glo luminescence, 24 h;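 active = inhibition of 40% or more at the single tested concentration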;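 note: wild-type TIM10 isogenic control strain grown at permissive 25 °C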
# tim10-1 inh: inhibits growth of tim10-1 mutant yeast; S. cerevisiae tim10-1 ts strain growth, BacTiter-Glo, 24 h; inhibition, % at 20 µM; 330,000 tested, 2.2% active;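 active = inhibition of at least 40%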;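 note: mutant grown at 25 °C; 0% = DMSO wells with yeast and 100% = wells holding no yeast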
# PfHsp90 yeast 2: growth inhibition of yeast expressing Plasmodium Hsp90; S. cerevisiae expressing PfHsp90, BacTiter-Glo ATP, 48 h; yeast lacking PDR1 and PDR3 efflux regulators; inhibition, % at 9.4 µM; 310,000 tested, 0.32% active; AID 504621;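 active = every replicate shows inhibition above about 80%, whatever the replicate mean, limit read from the data; inconclusive = mean inhibition reaches the set limit but some replicate falls short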;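 note: 0% = DMSO neutral controls and 100% = 20 µM radicicol positive controls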
# V-ATPase pH: alters yeast V-ATPase proton transport; AID 504577; 350,000 tested, 0.37% active; S. cerevisiae, pHLuorin cytosolic pH fluorescence; response, % at 10 µM; in the data active = response mostly above about 7.3%, no sharp cut-off; inactive = mostly below about 5.4%; note: actives read high
# tim23-1 inh: tim23-1 yeast growth inhibition; S. cerevisiae tim23-1 growth, BacTiter-Glo luminescence, 24 h; inhibition, % at 20 µM; 330,000 tested, 1.3% active; AID 463212;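 active = growth inhibition of the mutant yeast at or above 50%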;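 note: temperature-sensitive mutant grown at 25 °C; plate controls were DMSO-treated mutant yeast for no effect and medium wells lacking yeast for full effect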
# tim10-1 confirm: confirmation of tim10-1 mutant yeast growth inhibitors; S. cerevisiae tim10-1 ts strain growth, BacTiter-Glo, 24 h; 7,400 tested, 56% active; inhibition, % at 20 µM; shares compounds with tim10-1 inh;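 active = inhibition of yeast growth at or above a set limit in either of two repeat tests at 20 µM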;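 note: tim10-1 mutant grown at permissive 25 °C to find synthetic lethal compounds; 0% = DMSO yeast wells and 100% = medium wells without yeast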
# tim10 confirm: TIM10 yeast growth inhibition, confirmed. shares compounds with TIM10 inh. S. cerevisiae tim10 strain growth, BacTiter-Glo luminescence, 24 h. inhibition, % at 10 µM. 4,600 tested, 63% active;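 active = inhibition of yeast growth at or above a set limit in either of two replicates at 10 µM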;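 note: this counterscreen used the strain with wild-type TIM10; 0% = yeast with DMSO and 100% = medium wells lacking yeast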
# tim23-1 conf: tim23-1 yeast growth inhibition, confirmed; shares compounds with tim23-1 inh; S. cerevisiae tim23-1 growth, BacTiter-Glo luminescence, 24 h; inhibition, % at 20 µM; 4,400 tested, 83% active; AID 463218;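 active = inhibition above about 39% in either of two replicate wells at 20 µM, limit read from the data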;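 note: temperature-sensitive tim23-1 mutant grown at 25 °C; 0% = DMSO wells with yeast and 100% = medium wells without yeast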
# Numbers without * were called inactive; u = inconclusive; x = no result shown. Only some compounds are listed: those with a hit (about 3.7% of all), similar ones and a draw of the others.
SMILES,TIM10 inh,tim10-1 inh,PfHsp90 yeast 2,V-ATPase pH,tim23-1 inh,tim10-1 confirm,tim23-1 conf,others
N#C/C(=C\c1ccccn1)c1nc2ccccc2s1,78*,83*,-6,-1,65*,87*,34,tim10 confirm=82*
O=C(NC1CCSc2ccccc21)c1ccccc1Br (configuration not stated),15,21,-13,-5,25,x,x,
CCOc1ccc(C(=O)NC(=S)N(Cc2ccccc2)Cc2ccccc2)cc1,x,x,x,0,x,x,x,
O=C1SC(SCc2ccccc2)=N/C1=C\c1ccco1,43*,57*,-19,-2,54*,40*,58*,tim10 confirm=49*
Cc1ccc(S(=O)(=O)NC2CCCCC2)cc1,3,11,-21,0,3,x,x,
CCN1C(=NCc2ccc(OC)cc2)N[C@@H](c2ccccc2)[C@H](C(=O)OC)[C@H]1C,-1,6,23,-2,9,x,x,
O=C(/C(=C/O)N=Nc1ccccc1)c1ccc(Cl)cc1,58*,65*,106*,3,79*,49*,39*,tim10 confirm=56*
COc1cccc(C(=O)N(C)Cc2c(C)nn(C3CCS(=O)(=O)C3)c2C)c1 (configuration not stated),-8,-17,1,0,-12,x,x,
Fc1nc(F)c(F)c(NCCCNc2c(F)c(F)nc(F)c2F)c1F,55*,54*,-5,0,66*,76*,81*,tim10 confirm=45*
CC1CCc2sc3nc(NCc4ccco4)n4ncnc4c3c2C1 (configuration not stated),18,41*,-2,-2,51*,35*,56*,
COc1ccc(-c2nnc(N3CCCCC3)c3ccccc23)cc1,29,51*,-8,2,60*,47*,55*,
CCCCCCC1C(C#N)=C(N)OC2=C1C(=O)CC(C)(C)C2 (configuration not stated),-15,14,-5,-3,3,x,x,
O=c1oc(-c2ccc(F)cc2)nc2ccsc12,0,26,2,0,10,x,x,
COc1cc(O)c2c(=O)c3c(OC)c(O)ccc3oc2c1,42*,67*,-12,4,56*,57*,66*,tim10 confirm=51*
CNC(=S)Nc1cccc(S(=O)(=O)NCc2ccco2)c1,-7,-2,x,1,2,x,x,
COc1ccc(C)cc1NC(=O)CNc1ccccc1CN(C)C1CCCCC1,-7,16,2,0,14,x,x,
O=C(CSCc1ccc(Cl)cc1)NCCSCc1ccco1,20,22,9,0,21,x,x,
O=[N+]([O-])c1cccc(C2NCC(c3ccccc3Cl)c3c2[nH]c2ccccc32)c1 (configuration not stated),63*,59*,1,2,58*,52*,76*,tim10 confirm=58*
Cc1ccc(NC(=S)N(CCN2CCOCC2)Cc2ccccc2F)cc1,5,25,-14,6,21,x,x,
CC1CCc2[nH]c3ccc(C(=O)N4CCCC(C(F)(F)F)C4)cc3c2C1 (configuration not stated),25,42*,x,3,68*,30,55*,
CN1C(=O)/C(=C/c2cc(N=Nc3ccccc3)ccc2O)SC1=S,36,51*,29,-1,55*,41*,65*,
Cc1ccccc1C(=O)O/N=C(\N)c1ccccc1,53*,55*,-11,4,57*,58*,68*,tim10 confirm=50*
CCOC(=O)c1c(N)sc(C(=O)Nc2ccccc2F)c1C,13,-39,-52,0,30,x,x,
Cc1cc(Cl)ccc1N=c1ssnc1Cl,40,52*,u,1,59*,55*,77*,
CC(C)(Oc1ccc(Cl)cc1)C(=O)NCCN1C(=O)S/C(=C/c2cccnc2)C1=O,51*,48*,34,-1,53*,44*,48*,tim10 confirm=-38
SMILES,TIM10 inh,tim10-1 inh,PfHsp90 yeast 2,V-ATPase pH,tim23-1 inh,tim10-1 confirm,tim23-1 conf,others
CSc1cccc(-n2ccc(=O)c(C)c2C)c1,-11,8,-4,-4,5,x,x,
O=C(CCSc1ccc(Br)cc1)c1ccc(O)cc1,17,50*,97*,-1,62*,49*,74*,
CNC(=O)c1c[nH]c2ccc(S(=O)(=O)Nc3cccc(SC)c3)cc2c1=O,5,-8,-28,1,5,x,x,
NNC(=O)C(=O)Nc1ccc(O)cc1,3,8,-7,9,9,x,x,
Cc1ccc(Nc2nc3ccc(Cl)cc3n3cnnc23)cc1F,13,63*,16,-4,51*,20,20,
CCNc1nc2c(c(=O)n(C)c(=O)n2C)n1CCCc1ccccc1,0,3,2,-1,-7,x,x,
Nc1nc(N)c2cc(CNc3ccc(Cl)c(Cl)c3)ccc2n1,x,x,x,5,x,x,x,
CCCCCCN1C[C@@H](n2cc(C3CC3)nn2)[C@H](O)C[C@@H]1c1ccc(OC)cc1,x,x,x,1,x,x,x,
CN(C)C(=O)Cn1cc(S(=O)(=O)Cc2ccccc2)c2ccccc21,-5,-4,4,1,-5,x,x,
COc1ccc(/C=N/Nc2ncccc2[N+](=O)[O-])c(OC)c1,3,10,27,5,12,x,x,
Cc1ccc(S(=O)(=O)NCc2cccnc2)cc1C(=O)N1CCCC1,3,-4,17,-3,-2,x,x,
CCOCCCNC(=O)/C(C#N)=C/c1ccc([N+](=O)[O-])o1,68*,84*,-6,16,75*,79*,74*,tim10 confirm=94*
CCOC(=O)C1=C(N)OC2=C(C(=O)CC(C)(C)C2)C1c1ccoc1 (configuration not stated),-12,0,15,-1,2,x,x,
O=C(NCC1CCCO1)c1ccc([N+](=O)[O-])s1 (configuration not stated),12,11,-7,-1,29,x,x,
O=c1oc(-c2ccco2)nc2sc3c(c12)CCCC3,47*,46*,-27,1,54*,31*,42*,tim10 confirm=43*
Cc1ccc(C)c(OCC(O)CN2CCc3ccccc3C2)c1C (configuration not stated),10,12,-14,2,2,x,x,
